# According to PubChem BioAssay:
# Tested on: Neuregulin-1 EGF-like domain
# Experiment: binders of neuregulin-1 EGF-like domain, primary screen, biochemical, small-molecule microarray, 635 nm fluorescence (AID 1081);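 further: binding of the protein to compounds printed on small-molecule microarray slides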
# Settings: small-molecule microarray binding, higher = more signal
row,SMILES,composite z-score
1,COC(=O)C(CC#Cc1ccc2c(c1)[C@]1(C(=O)N2)[C@H](C(=O)N2CCN(c3ncccn3)CC2)[C@H]2C(=O)O[C@H](c3ccccc3)[C@H](c3ccccc3)N2[C@@H]1c1ccc(OCCO)cc1)C(=O)OC,1.26
2,COCCOC(=O)N1C(=O)[C@@]2(c3cc(C#CC4=CCCCC4)ccc31)[C@H](c1ccccc1OCCO)N1[C@H](c3ccccc3)[C@H](c3ccccc3)OC(=O)[C@H]1[C@@H]2C(=O)N1CCCCCCC1,1.29
3,CCOC(=O)C[C@H]1[C@H](OC(=O)c2ccc(C(=O)c3ccccc3)cc2)[C@@H](NC(=O)Cc2ccc(OC)cc2)c2cc(OCCCO)ccc2N1C(=O)c1ccccc1,0.676
4,C=CC[C@@]1(C(=O)N2CCOCC2)N=C(c2ccc(OCCCO)cc2)O[C@@H]1c1ccccc1CN=[N+]=[N-],1.15
5,NC(=O)NCC#Cc1ccc2c(c1)[C@]1(C(=O)N2)[C@H](C(=O)NC[C@H](O)c2ccccc2)[C@H]2C(=O)O[C@H](c3ccccc3)[C@H](c3ccccc3)N2[C@@H]1c1ccc(OCCO)cc1,0.537
6,C=C(COC)/C(=C/C[C@H](OC(=O)c1ccncc1)c1ccccc1OCCO)c1cnc2ccccc2c1,1.24
7,[N-]=[N+]=Nc1ccccc1C[C@]1(C(N)=O)N=C(c2ccc(OCCCO)cc2)O[C@H]1c1ccccc1N=[N+]=[N-],1.21
8,CN1C(=O)C2C=CC(C(O)c3ccccn3)N(N(c3ccccc3)c3ccccc3)C2C1=O (centres undefined),0.622
9,NCCCCCCNC(=O)[C@@H]1C[C@@H]2C(=O)N[C@@H](CCCCN)C(=O)N2[C@@H]1c1cccc(OCCO)c1,1.2
